# Several values for one entry are separate records, joined by “and”; a condition that tells them apart may be missing. Identical values can stand only once. Inconclusive results are not listed. Activity calls are given as the source filed them. Unless noted, no cut-off is given here; in the data, nearly all actives have AC50 up to about 26 µM.
# Columns and labels:
# [1] = viability loss in pontine glioma line – cell-based, SU-DIPG-XVII, MIPE5.0, CellTiter-Glo, qHTS, dose response (AID 1347060); conditions: CellTiter-Glo ATP luminescence;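 for AC50: cells exposed to compound for 48 hours before viability readout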
# [2] = viability loss in pontine glioma line – cell-based, SU-DIPG-XXV, MIPE5.0, CellTiter-Glo, qHTS, dose response (AID 1347065); conditions: CellTiter-Glo ATP luminescence;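 note: cells exposed to compound for 48 hours before ATP readout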
# [3] = viability loss in pontine glioma line – cell-based, SU-DIPG-XIII, MIPE5.0, CellTiter-Glo, qHTS, dose response (AID 1347064; cut-off not given, nearly all actives have AC50 up to about 23 µM;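 for AC50: cells exposed to compound for 48 hours before the viability read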); conditions: CellTiter-Glo ATP luminescence
# [4] = JHH-DIPG-1 glioma cell viability, MIPE5.0 library, CellTiter-Glo luminescence, qHTS (AID 1347067); conditions: JHH-DIPG-1 glioma viability, CellTiter-Glo ATP luminescence;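 note: cells exposed to compound for 48 hours before readout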
# [5] = growth inhibition of DIPG cells – cell-based, MIPE5.0 library, qHTS (AID 1347068; cut-off not given, nearly all actives have IC50 up to about 30 µM;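 for IC50: cells exposed to compound for 48 hours before viability readout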); conditions: SU-DIPG-XXV viability
# [6] = viability loss with induced miR-34 in A549 – imaging, A549 dox-inducible miR-34, nuclei and caspase counts, primary screen (AID 1347080;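 active = compounds whose cell count with miR-34 switched on is under 0.7 times the count with it off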); conditions: A549 miR-34 inducible, Hoechst nuclei count, 48 h
# [7] = chitosan synthesis blockers in C. neoformans – flow cytometry, Cibacron Brilliant Red staining (AID 1347148; call rule not given here;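 note: compound exposure lasted three days at 37 degrees C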); conditions: Cryptococcus neoformans chitosan, stronger effect = lower value; at 10 µM unless noted
# [8] = compounds altering circadian rhythm period length – cell-based, LOPAC library, luminescence reporter (AID 2774; call rule not given here;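 note: values are relative to mean of DMSO wells on each plate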); conditions: circadian reporter cells, at 7 µM, actives lie on both sides
# [9] = compounds altering viability of human ES cells (AID 493140; call rule not given here;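 note: cells exposed to compounds for four days before counting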); conditions: human embryonic stem cell survival screen; stronger effect = higher value
# [10] = P. berghei load reduction in hepatocytes – cell-based, HepG2, luciferase luminescence, HepG2 viability, primary screen (AID 624349; in the data active = parasite load remaining mostly below about 12%, no sharp cut-off; inactive = mostly above about 10%;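 note: 100% = mean of DMSO negative control wells on the same plate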); conditions: P. berghei liver stage in HepG2, luciferase luminescence, concentration not given here; parasite load remaining: stronger effect = lower value; viability: measured here: HepG2 viability without parasites
# [11] = tested on: Hepatitis C virus NS3 helicase; experiment: blockers of NS3h binding to ssDNA – biochemical, fluorescence polarization, LOPAC1280 library, primary screen (AID 687035; in the data active = inhibition above about 37%); conditions: Purified HCV NS3 helicase, Cy5-dT15 ssDNA binding fluorescence polarization; stronger effect = higher value; concentration not given here
# [12] = compounds altering Cy5-DNA-NS3h complex signal – biochemical, LOPAC1280, artefact control for HCV NS3 helicase inhibitor project (AID 687037; call rule not given here); conditions: Cy5-DNA-NS3h complex fluorescence interference counterscreen
# [13] = blockers of cellular phospholipid synthesis – cell-based, LOPAC library, screen 4, primary screen (AID 1347384; call rule not given here); conditions: animal cells, phospholipid biosynthesis inhibition screen; at 10 µM
# [14] = galactose survival enhancers in mitochondrial complex I cybrids – cell-based, galactose medium, ATP luminescence, primary screen (AID 1645843;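 active = z-score of at least 1.8 in each of two replicates, scored against plate mean and spread of sample wells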;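 note: positive z means more ATP and so rescue of galactose-driven cybrid death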); conditions: complex I mutant cybrid cells, 72 h, stronger effect = higher value
# [15] = MELAS cybrid and Rieske KO viability enhancers – cell-based, MELAS cybrids, Rieske KO mouse fibroblasts, CellTiter-Glo, primary screen (AID 1508586;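 active = mean z-score across replicates of 1.96 or higher in either the MELAS or the Rieske mutant cell line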;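 note: z relative to plate mean and SD of compound and empty wells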); conditions: low glucose
# [16] = stronger effect = lower value, cell number ratio, induced over uninduced
# [17] = measured here: relative caspase fold change +Dox/-Dox
# [18] = measured here: total cells with miR-34 induction, stronger effect = lower value
# [19] = measured here: total cells without miR-34 induction
smiles,measurement,setting,value
COc1ccc(Oc2cc(NCCC(F)(F)F)c3ncc(-c4ccc(C(=O)NC5CC5)c(C)c4)n3n2)c(F)c1F,AC50,[1],0.059 µM (active)
same,AC50,[2],372 nM (active)
CCCN1CCN(c2ccc(C(=O)NC3(C(=O)NCC#N)CCCCC3)cc2)CC1,outcome,[1],inactive
same,outcome,[3],inactive
same,outcome,[4],inactive
same,outcome,[5],inactive
CNC(=O)[C@H](Cc1c[nH]c2ccccc12)NC(=O)[C@@H](CC(=O)NO)CC(C)C,outcome,[1],inactive
same,outcome,[3],inactive
same,outcome,[4],inactive
same,outcome,[5],inactive
same,fold change,[6]; [16],1.03 (inactive)
same,fold change,[6]; [17],0.925
same,cell count,[6]; [18],4790
same,cell count,[6]; [19],4630
same,fold fluorescence,[7],4.97 [at 128.7 µM] (inactive)
CCn1nc(C2CCN(C(=O)CCO)CC2)nc1-c1cnc(N)c(-c2nnc(C(C)(C)C)o2)n1,AC50,[1],5.9 µM (active)
same,AC50,[2],2090 nM (active)
CC(C)Cc1ccc([C@@H](C)C(=O)NS(C)(=O)=O)cc1,outcome,[1],inactive
same,outcome,[3],inactive
same,outcome,[5],inactive
Cn1c(=O)c(-c2c(Cl)cccc2Cl)cc2cnc(Nc3cccc(C(=O)O)c3)nc21,AC50,[1],1.48 µM (active)
same,AC50,[3],2.35 µM (active)
same,outcome,[5],inactive
COc1ncc(Nc2ncc(C(C)N3CCN(S(C)(=O)=O)CC3)cc2-c2nc(C)nc(N)n2)cc1F (configuration not stated),AC50,[1],0.934 µM (active)
same,AC50,[2],235 nM (active)
O=S(=O)(c1cccc2c(I)cccc12)N1CCCNCC1,period change,[8],0.03 h (inactive)
same,survival,[9],70.8 (inactive)
same,parasite load remaining,[10],33.8% (inactive)
same,viability,[10],77.3%
same,inhibition,[11],-1% (inactive)
same,fluorescence ratio (interference),[12],0.9 (inactive)
same,outcome,[1],inactive
same,outcome,[3],inactive
same,outcome,[4],inactive
same,fold change,[6]; [16],0.977 (inactive) and 0.963 (inactive)
same,fold change,[6]; [17],0.686 and 1.04
same,cell count,[6]; [18],7130 and 3010
same,cell count,[6]; [19],7300 and 3130
same,fold fluorescence,[7],13.8 [at 120.1 µM] (inactive)
same,outcome,[13],inactive
same,z-score,[14],-0.91 (inactive)
COc1ccc2c(c1)[C@]1(C[C@H]1c1ccc3c(/C=C/c4ccc(CN5C[C@@H](C)O[C@@H](C)C5)cc4)n[nH]c3c1)C(=O)N2,AC50,[1],4.17 µM (active)
same,AC50,[2],41.7 nM (active)
CN1C(=O)c2sccc2N(C)c2nc(Nc3ccc(S(N)(=O)=O)cc3)ncc21,AC50,[1],14.8 µM (active)
same,AC50,[2],3720 nM (active)
Cc1cccc(-c2[nH]ncc2-c2ccc(F)c(-c3cnn(CCO)c3)c2)n1,outcome,[1],inactive
same,outcome,[3],inactive
same,IC50,[5],26.3 µM (active)
Cc1nn(C)c(COc2ccc(N3CCN(S(=O)(=O)N(C)C)CC3)cc2)c1-c1cccc2c(CCCOc3cccc4ccccc34)c(C(=O)O)n(CCN3CCOCC3)c12,AC50,[1],14.8 µM (active)
same,AC50,[3],18.6 µM (active)
same,AC50,[4],18.6 µM (active)
same,outcome,[5],inactive
O=C(Nc1cccc(C(F)(F)F)c1)Nc1cc(S(=O)(=O)NC2CC2)ccc1-c1ccsc1,outcome,[1],inactive
same,outcome,[3],inactive
same,outcome,[4],inactive
same,outcome,[5],inactive
same,fold change,[6]; [16],0.892 (inactive)
same,fold change,[6]; [17],0.311
same,cell count,[6]; [18],6420
same,cell count,[6]; [19],7200
same,z-score,"[15]; MELAS cybrid survival, CellTiter-Glo 48 h, stronger effect = higher value",-0.374 (inactive)
same,z-score,"[15]; Rieske KO mouse fibroblast survival, CellTiter-Glo 72 h",-0.851
